From PubChem BioAssay (Tox21)
Results filed as inconclusive are left out. Where a call stands in place of a potency, no number is given. Activity calls are given as the source filed them. Unless noted, the call rests on the fitted dose curve; in most records, active means well fitted curve in the direction sought with a large enough effect in the repeat runs; inconclusive means weak or mixed curves; inactive means no such curve, though single readings can be large; an effect the other way counts as inactive or inconclusive.

Target: Androgen receptor (Homo sapiens) (UniProt P10275)
Sequence (P10275 whole entry, looked up): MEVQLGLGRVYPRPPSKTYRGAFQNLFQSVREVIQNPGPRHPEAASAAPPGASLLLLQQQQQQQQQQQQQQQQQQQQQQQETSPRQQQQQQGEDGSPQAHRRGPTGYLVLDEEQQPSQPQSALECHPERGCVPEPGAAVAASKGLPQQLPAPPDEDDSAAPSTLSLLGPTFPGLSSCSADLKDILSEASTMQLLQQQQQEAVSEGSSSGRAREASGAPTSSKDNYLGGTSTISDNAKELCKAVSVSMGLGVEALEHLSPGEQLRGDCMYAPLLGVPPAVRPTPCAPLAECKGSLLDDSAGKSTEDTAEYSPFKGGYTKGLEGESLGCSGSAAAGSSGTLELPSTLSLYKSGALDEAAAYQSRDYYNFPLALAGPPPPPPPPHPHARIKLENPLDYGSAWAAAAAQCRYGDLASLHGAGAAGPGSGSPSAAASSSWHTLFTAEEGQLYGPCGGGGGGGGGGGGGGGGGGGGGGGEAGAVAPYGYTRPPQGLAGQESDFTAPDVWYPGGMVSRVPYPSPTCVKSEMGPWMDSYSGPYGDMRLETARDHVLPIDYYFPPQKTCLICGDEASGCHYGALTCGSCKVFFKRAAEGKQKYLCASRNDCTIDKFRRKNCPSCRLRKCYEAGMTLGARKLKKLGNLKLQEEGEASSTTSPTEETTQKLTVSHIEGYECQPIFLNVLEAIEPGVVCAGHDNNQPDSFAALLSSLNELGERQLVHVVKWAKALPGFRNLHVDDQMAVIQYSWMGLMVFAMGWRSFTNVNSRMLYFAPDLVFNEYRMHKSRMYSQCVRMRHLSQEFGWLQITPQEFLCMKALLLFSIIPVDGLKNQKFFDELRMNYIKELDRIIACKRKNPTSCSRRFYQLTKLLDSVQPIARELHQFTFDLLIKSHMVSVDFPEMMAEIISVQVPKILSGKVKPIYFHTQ
Experiment: qHTS assay to identify small molecule antagonists of the androgen receptor (AR) signaling pathway (AID 743035; active means well fitted inhibition curve with a large enough effect in the signal ratio in the repeat runs, not every such curve was filed as active; the % refers to the signal ratio; further: potency means the concentration at half of the fitted maximal effect)
Conditions: HEK293 AR-UAS-bla, R1881-stimulated, beta-lactamase FRET, 16 h; series mostly up to 58.5 µM
Summary of the method: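 Antagonism is scored as loss of R1881-driven beta-lactamase reporter expression in HEK293 cells carrying the reporter under a UAS element, after 16 h co-treatment at 37C and a 2 h room-temperature FRET substrate read.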

SMILES	Potency
CCCCCCCCCCCCCCCC(=O)OC[C@@H](COP(=O)([O-])OCC[N+](C)(C)C)OC(=O)CCCCCCCCCCCCCCC	inactive
COc1cc(/C=C/C(=O)N2CCN(CC(=O)N3CCCC3)CC2)cc(OC)c1OC	inactive
O=C(O)CCC/C=C\C[C@@H]1[C@@H](/C=C/[C@@H](O)COc2cccc(Cl)c2)[C@H](O)C[C@@H]1O	inactive
C=C1C(=O)O[C@H]2[C@H]1CC/C(C)=C\CC[C@@]1(C)O[C@@H]21	23.9 µM (active)
OCC(S)CS (stereo unspecified)	inactive
O=C1CSC2(CCN(CCCN3c4ccccc4Sc4ccc(Cl)cc43)CC2)N1	21.3 µM (active)
C=CC[C@@H]1/C=C(\C)C[C@H](C)C[C@H](OC)[C@H]2O[C@@](O)(C(=O)C(=O)N3CCCC[C@H]3C(=O)O[C@H](/C(C)=C/[C@@H]3CC[C@@H](O)[C@H](OC)C3)[C@H](C)[C@@H](O)CC1=O)[C@H](C)C[C@@H]2OC	16.9 µM (active)

Target: Androgen receptor (Homo sapiens) (UniProt P10275)
Experiment: qHTS assay to identify small molecule agonists of the androgen receptor (AR) signaling pathway (AID 743036; active means well fitted activation curve with a large enough effect in the signal ratio in the repeat runs, with a control signal flat, not every such curve was filed as active; the % refers to the signal ratio; further: potency means the concentration at half of the fitted maximal effect)
Conditions: HEK293 AR-UAS-bla GripTite, beta-lactamase FRET ratio, 16 h; series mostly up to 62.4 µM
Summary of the method: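 Activation was read as beta-lactamase FRET signal from LiveBLAzer B/G substrate, added for 2 h at room temperature. Before that, GeneBLAzer AR-UAS-bla GripTite (HEK293) cells had 16 h compound exposure at 37C.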

SMILES	Potency
C=C1C(=C/C=C2\CCC[C@]3(C)[C@@H]([C@H](C)/C=C/[C@H](C)C(C)C)CC[C@@H]23)C[C@@H](O)C[C@@H]1O	inactive
CCCCCCCCCCCCCCCC(=O)OC[C@@H](COP(=O)([O-])OCC[N+](C)(C)C)OC(=O)CCCCCCCCCCCCCCC	inactive
CCC(=O)O[C@H]1CC[C@H]2[C@@H]3CCc4cc(O)ccc4[C@H]3CC[C@]12C	3.01 µM (active)
COc1cc(/C=C/C(=O)N2CCN(CC(=O)N3CCCC3)CC2)cc(OC)c1OC	inactive
O=C(O)CCC/C=C\C[C@@H]1[C@@H](/C=C/[C@@H](O)COc2cccc(Cl)c2)[C@H](O)C[C@@H]1O	inactive
C=CC[C@@H]1/C=C(\C)C[C@H](C)C[C@H](OC)[C@H]2O[C@@](O)(C(=O)C(=O)N3CCCC[C@H]3C(=O)O[C@H](/C(C)=C/[C@@H]3CC[C@@H](O)[C@H](OC)C3)[C@H](C)[C@@H](O)CC1=O)[C@H](C)C[C@@H]2OC	inactive

Target: Androgen receptor (Homo sapiens) (UniProt P10275)
Experiment: qHTS assay to identify small molecule agonists of the androgen receptor (AR) signaling pathway using the MDA cell line (AID 743040; further: nearly all actives have a fitted effect of over 20% in size; further: potency means the concentration at half of the fitted maximal effect)
Conditions: MDA-kb2 AR-luc cells, MMTV luciferase, 16 h; series mostly up to 70.3 µM
Summary of the method: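 Cells plated, 5 h at 37C/0% CO2; compound or DMSO pinned; 16 h at 37C; ONE-Glo added; luminescence measured after 30 min at room temperature. Reporter line: MDA-kb2 with MMTV-luciferase responsive to AR and GR.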

SMILES	Potency
C=C1C(=C/C=C2\CCC[C@]3(C)[C@@H]([C@H](C)/C=C/[C@H](C)C(C)C)CC[C@@H]23)C[C@@H](O)C[C@@H]1O	inactive
CCCCCCCCCCCCCCCC(=O)OC[C@@H](COP(=O)([O-])OCC[N+](C)(C)C)OC(=O)CCCCCCCCCCCCCCC	inactive
CCC(=O)O[C@H]1CC[C@H]2[C@@H]3CCc4cc(O)ccc4[C@H]3CC[C@]12C	4.73 µM (active)
COc1cc(/C=C/C(=O)N2CCN(CC(=O)N3CCCC3)CC2)cc(OC)c1OC	inactive
CC1=C(/C=C/C(C)=C/C=C/C(C)=C/C=C/C=C(C)/C=C/C=C(C)/C=C/C2=C(C)C[C@@H](O)CC2(C)C)C(C)(C)C[C@H](O)C1	inactive
O=C(O)CCC/C=C\C[C@@H]1[C@@H](/C=C/[C@@H](O)COc2cccc(Cl)c2)[C@H](O)C[C@@H]1O	inactive
C=C1C(=O)O[C@H]2[C@H]1CC/C(C)=C\CC[C@@]1(C)O[C@@H]21	inactive
CCCCCCCCCCCCCCCCSCC(COC)COP(=O)([O-])OCC[N+](C)(C)C (stereo unspecified)	inactive
OCC(S)CS (stereo unspecified)	inactive
O=C1CSC2(CCN(CCCN3c4ccccc4Sc4ccc(Cl)cc43)CC2)N1	inactive
CN(C)C(=O)CCSC(SCCC(=O)O)c1cccc(/C=C/c2ccc3ccc(Cl)cc3n2)c1 (stereo unspecified)	inactive
CCOc1ccc(N=Nc2ccc(N)cc2N)cc1	0.473 µM (active)
C=CC[C@@H]1/C=C(\C)C[C@H](C)C[C@H](OC)[C@H]2O[C@@](O)(C(=O)C(=O)N3CCCC[C@H]3C(=O)O[C@H](/C(C)=C/[C@@H]3CC[C@@H](O)[C@H](OC)C3)[C@H](C)[C@@H](O)CC1=O)[C@H](C)C[C@@H]2OC	inactive
CCCC1([C@H](O)C/C=C/[C@H]2[C@H](O)CC(=O)[C@@H]2CCCCCCC(=O)OC)CCC1	inactive

Test system: not listed separately
Experiment: qHTS assay to identify small molecule antagonists of the androgen receptor (AR) signaling pathway using the MDA cell line - cell viability counter screen (AID 743041; further: nearly all actives have a fitted effect of over 45% in size)
Conditions: MDA-kb2 viability, CellTiter-Fluor, 16 h, cells co-treated with R1881 androgen agonist; series mostly up to 70.3 µM
Summary of the method: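 Cells were plated at 3,000 per well and left 5 h. Compounds in DMSO were then pinned in, followed by R1881. After 16 h at 37C, CellTiter-Fluor fluorescence gave viability.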

SMILES	Potency
C=C1C(=C/C=C2\CCC[C@]3(C)[C@@H]([C@H](C)/C=C/[C@H](C)C(C)C)CC[C@@H]23)C[C@@H](O)C[C@@H]1O	inactive
CC(C)[C@@H](N)C(=O)O	inactive
CCC(=O)O[C@H]1CC[C@H]2[C@@H]3CCc4cc(O)ccc4[C@H]3CC[C@]12C	inactive
COc1cc(/C=C/C(=O)N2CCN(CC(=O)N3CCCC3)CC2)cc(OC)c1OC	inactive
Cc1nnc(C(C)C)n1C1C[C@H]2CC[C@@H](C1)N2CC[C@H](NC(=O)C1CCC(F)(F)CC1)c1ccccc1 (stereo partly specified)	inactive
CC1=C(/C=C/C(C)=C/C=C/C(C)=C/C=C/C=C(C)/C=C/C=C(C)/C=C/C2=C(C)C[C@@H](O)CC2(C)C)C(C)(C)C[C@H](O)C1	inactive
O=C(O)CCC/C=C\C[C@@H]1[C@@H](/C=C/[C@@H](O)COc2cccc(Cl)c2)[C@H](O)C[C@@H]1O	inactive
COc1cc([C@@H]2c3cc4c(cc3C(O[C@@H]3O[C@@H]5COC(c6cccs6)O[C@H]5[C@H](O)[C@H]3O)C3COC(=O)[C@@H]32)OCO4)cc(OC)c1O (stereo partly specified)	inactive
CCCCCCCCCCCCCCCC(=O)O[C@@H]1CC(C)=C(/C=C/C(C)=C/C=C/C(C)=C/C=C/C=C(C)/C=C/C=C(C)/C=C/C2=C(C)C[C@@H](OC(=O)CCCCCCCCCCCCCCC)CC2(C)C)C(C)(C)C1	inactive
CO[C@H]1C[C@@H]2CC[C@@H](C)[C@@](O)(O2)C(=O)C(=O)N2CCCC[C@H]2C(=O)O[C@H]([C@H](C)C[C@@H]2CC[C@@H](OC(=O)C(C)(CO)CO)[C@H](OC)C2)CC(=O)[C@H](C)/C=C(\C)[C@@H](O)[C@@H](OC)C(=O)[C@H](C)C[C@H](C)/C=C/C=C/C=C/1C	inactive
CCCCCCCCCCCCCCCCSCC(COC)COP(=O)([O-])OCC[N+](C)(C)C (stereo unspecified)	inactive
O=C1CSC2(CCN(CCCN3c4ccccc4Sc4ccc(Cl)cc43)CC2)N1	inactive
NC(=O)C[C@@H](N)C(=O)O	inactive
CO[C@@]1(NC(=O)C2SC(=C(C(N)=O)C(=O)O)S2)C(=O)N2C(C(=O)O)=C(CSc3nnnn3C)CS[C@@H]21 (stereo partly specified)	inactive
CC(C)C(=O)OCC(=O)[C@@]12O[C@H](C3CCCCC3)O[C@@H]1C[C@H]1[C@@H]3CCC4=CC(=O)C=C[C@]4(C)[C@H]3[C@@H](O)C[C@@]12C	inactive
C#C[C@]1(O)CC[C@H]2[C@@H]3CCC4=CCCC[C@@H]4[C@H]3C(=C)C[C@@]21CC	inactive
CC(C)Cc1ccc([C@@H](C)C(=O)NS(C)(=O)=O)cc1	inactive
Nc1ncnc2c1ncn2[C@@H]1O[C@H](COP(=O)(O)OP(=O)(O)OP(=O)(O)O)[C@@H](O)[C@H]1O	inactive
CC(C)N1CCN(c2ccc(OC[C@H]3CO[C@](Cn4cncn4)(c4ccc(Cl)cc4Cl)O3)cc2)CC1	inactive
C=C1/C(=C\C=C2/CCC[C@]3(C)[C@@H]([C@H](C)OCCC(C)(C)O)CC[C@@H]23)C[C@@H](O)C[C@@H]1O	inactive
C[C@H](/C=C/[C@H](C)C(C)(C)O)[C@H]1CC[C@H]2/C(=C/C=C3C[C@@H](O)C[C@H](O)C3)CCC[C@]12C	inactive
CCCCCCCC(=O)CC[C@@H]1[C@@H](C/C=C\CCCC(=O)OC(C)C)[C@@H](O)C[C@H]1O	inactive
CC(CN(C)C)CN1c2ccccc2Sc2ccc(C(F)(F)F)cc21 (stereo unspecified)	inactive
O=[N+]([O-])c1c(Cl)cccc1-c1c[nH]cc1Cl	inactive
